Assay results reported in PubChem BioAssay (NCATS).
Inconclusive results are not listed. Calls of active or inactive are those of the source. Unless noted, calls come from the whole dose curve; as a rule, active = well fitted curve in the direction sought with a large enough effect; inconclusive = small, poorly fitted or top-dose-only effect, or another doubt; inactive = no such curve, though single readings can be large; an effect the other way counts as inactive or inconclusive.

How the values were obtained:
[1] = AP1 Signaling Pathway (AID 357; active = well fitted curve in either direction with a large enough effect, not every such curve was filed as active;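 note: ME-180 reporter cells stimulated with EGF at its EC50 level; % is set by controls: 0 for no effect and ±100 for the full control effect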); conditions: ME-180 AP-1-bla reporter, EGF-induced, beta-lactamase ratio, 5 h; at 17.2 µM (top of the series) unless noted
How it was run: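 A ratiometric CCF4 readout (405 nm excitation; 460 and 530 nm emission) quantified AP-1-driven beta-lactamase in ME-180 cells after 5 h with compound and EC50 EGF; AC50 values were derived for activators and inhibitors.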

[2] = NFAT Signaling Pathway (AID 444; active = well fitted curve in either direction with a large enough effect, not every such curve was filed as active;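 note: carbachol stimulus at about its EC50 of 1 µM final; % is set by controls: 0 for no effect and ±100 for the full control effect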); conditions: Jurkat NFAT-bla M1, carbachol, beta-lactamase ratio, 5 h; at 17.2 µM (top of the series) unless noted
How it was run: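 Read-out: CCF4 FRET ratio (460 nm/530 nm) after 1 h RT dye loading, used for %activity and AC50 from titration series. Cells: Jurkat NFAT-β-lactamase/M1 line, treated with compound plus 1 uM carbachol for 5 h, 37 °C.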

[3] = Stat Signaling Pathway (AID 446; active = well fitted curve in either direction with a large enough effect, not every such curve was filed as active;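 note: ME-180 cervical cancer cells given 40 pM IL-6 alongside compound; SIE-controlled beta-lactamase reporter measured as 460/530 nm FRET emission ratio; % is set by controls: 0 for no effect and ±100 for the full control effect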)
How it was run: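 Reporter line: ME-180 cervical carcinoma, SIE-beta-lactamase. Treatment: compound with 40 pM IL-6, 5 hrs, 37 C, in low-serum OPTI-MEM with 10 mM HEPES pH 7.3. Detection: 460/530 nm fluorescence.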

[4] = molecular target: Glucocorticoid receptor (Homo sapiens) (UniProt P04150); assay: GR-GFP Redistribution (AID 450;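 active = compounds whose dose series gives a full or clear partial fitted curve of increased nuclear translocation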; note: potency is the fitted concentration of half-maximal effect); conditions: U2OS GR-GFP nuclear translocation, laser cytometry, 2 h
Chain of Glucocorticoid receptor (Homo sapiens) (P04150 whole entry, looked up, the tested form may be a part): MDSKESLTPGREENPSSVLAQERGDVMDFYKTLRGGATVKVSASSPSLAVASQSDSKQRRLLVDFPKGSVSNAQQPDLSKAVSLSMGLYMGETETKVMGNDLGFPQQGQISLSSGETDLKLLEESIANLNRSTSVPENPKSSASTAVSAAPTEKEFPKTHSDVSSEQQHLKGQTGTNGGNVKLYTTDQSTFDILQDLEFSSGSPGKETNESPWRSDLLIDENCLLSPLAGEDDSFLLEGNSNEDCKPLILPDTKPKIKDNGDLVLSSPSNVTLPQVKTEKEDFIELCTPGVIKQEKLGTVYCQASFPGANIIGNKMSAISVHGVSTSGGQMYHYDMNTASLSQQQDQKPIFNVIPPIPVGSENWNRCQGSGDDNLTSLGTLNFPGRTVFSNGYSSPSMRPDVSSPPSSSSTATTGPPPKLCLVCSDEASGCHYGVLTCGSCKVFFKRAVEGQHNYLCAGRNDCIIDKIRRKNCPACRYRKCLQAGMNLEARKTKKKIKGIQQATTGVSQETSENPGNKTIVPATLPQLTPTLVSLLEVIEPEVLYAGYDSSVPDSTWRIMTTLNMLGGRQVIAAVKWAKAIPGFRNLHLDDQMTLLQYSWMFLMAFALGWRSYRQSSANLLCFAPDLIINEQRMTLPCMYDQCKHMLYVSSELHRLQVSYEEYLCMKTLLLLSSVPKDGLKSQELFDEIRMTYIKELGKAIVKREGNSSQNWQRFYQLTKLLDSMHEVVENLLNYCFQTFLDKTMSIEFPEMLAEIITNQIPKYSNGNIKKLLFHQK

[5] = molecular target: Glucocorticoid receptor (Homo sapiens) (UniProt P04150); assay: GR-EFC Redistribution (AID 451; calls by dose curve; note: potency is the fitted concentration of half-maximal effect); conditions: CHO-K1 GR-EFC translocation, beta-gal luminescence, 2 h
How it was run: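 Translocation of GR-ED fusion to nuclear EA restores b-gal, read by luminescence after 1 h room-temperature detection. Engineered CHO-K1 biosensor cells, 1,000/well, exposed 2 h at 37 C to titrations up to 46 uM final.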

[6] = molecular target: Mitogen-activated protein kinase 10 (Mus musculus) (UniProt Q61831); assay: JNK3 AlphaScreen Assay (AID 530; active = well fitted curve in either direction with a large enough effect, not every such curve was filed as active;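 note: kinase came from lysate of stimulated human HepG2 cells; signal reports phosphorylation of biotinylated GST-cJun 1-79 at Ser73 with 10 µM ATP; % is set by controls: 0 for no effect and ±100 for the full control effect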)
How it was run: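 Room-temperature AlphaScreen kinase assay; pre-activated HepG2 lysate as JNK3 source, biotin-GST-cJun(1-79) substrate, 10 uM ATP, compound 15 min preincubation.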

[7] = molecular target: 3',5'-cyclic-AMP phosphodiesterase 4B (Homo sapiens) (UniProt Q07343); assay: qHTS Assay for Inhibitors of PDE-IV (AID 607; active = well fitted activation curve with a large enough effect in the main read-out, with a control signal flat, not every such curve was filed as active; note: % of control where 0% means no effect)
Chain of 3',5'-cyclic-AMP phosphodiesterase 4B (Homo sapiens) (Q07343 whole entry, looked up): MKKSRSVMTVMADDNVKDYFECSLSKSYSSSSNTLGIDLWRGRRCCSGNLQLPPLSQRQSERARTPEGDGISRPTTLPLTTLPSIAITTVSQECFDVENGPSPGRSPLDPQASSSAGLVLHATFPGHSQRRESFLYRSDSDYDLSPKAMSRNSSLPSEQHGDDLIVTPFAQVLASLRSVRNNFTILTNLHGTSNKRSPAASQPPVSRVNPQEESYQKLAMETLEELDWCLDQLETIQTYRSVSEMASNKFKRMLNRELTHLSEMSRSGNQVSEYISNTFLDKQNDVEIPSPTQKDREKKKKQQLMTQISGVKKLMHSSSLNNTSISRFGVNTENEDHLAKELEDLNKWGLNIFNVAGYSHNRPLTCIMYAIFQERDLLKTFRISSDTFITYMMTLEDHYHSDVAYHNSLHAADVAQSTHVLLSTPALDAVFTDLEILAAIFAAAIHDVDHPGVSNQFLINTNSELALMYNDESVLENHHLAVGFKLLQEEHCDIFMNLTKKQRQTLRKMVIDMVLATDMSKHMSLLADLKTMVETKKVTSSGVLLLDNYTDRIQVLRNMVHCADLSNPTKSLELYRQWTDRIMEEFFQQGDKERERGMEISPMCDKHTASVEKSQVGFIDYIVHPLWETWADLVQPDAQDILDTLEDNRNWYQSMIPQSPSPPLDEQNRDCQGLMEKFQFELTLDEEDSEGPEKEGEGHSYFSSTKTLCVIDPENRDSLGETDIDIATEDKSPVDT
How it was run: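 Cell-based read-out of cAMP via a modified cyclic nucleotide-gated channel and membrane potential dye (535/590 nm) in HEK293 cells expressing PDE4 endogenously. Compounds tested up to 22.9 uM final; 100 uM RO 20-1724 reference.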

[8] = molecular target: Cytochrome P450 3A4 (Homo sapiens) (UniProt P08684); assay: qHTS Assay for Activators of Cytochrome P450 3A4 (AID 885); note: nearly all actives have a fitted effect of over 65% in size
Chain of Cytochrome P450 3A4 (Homo sapiens) (P08684 whole entry, looked up): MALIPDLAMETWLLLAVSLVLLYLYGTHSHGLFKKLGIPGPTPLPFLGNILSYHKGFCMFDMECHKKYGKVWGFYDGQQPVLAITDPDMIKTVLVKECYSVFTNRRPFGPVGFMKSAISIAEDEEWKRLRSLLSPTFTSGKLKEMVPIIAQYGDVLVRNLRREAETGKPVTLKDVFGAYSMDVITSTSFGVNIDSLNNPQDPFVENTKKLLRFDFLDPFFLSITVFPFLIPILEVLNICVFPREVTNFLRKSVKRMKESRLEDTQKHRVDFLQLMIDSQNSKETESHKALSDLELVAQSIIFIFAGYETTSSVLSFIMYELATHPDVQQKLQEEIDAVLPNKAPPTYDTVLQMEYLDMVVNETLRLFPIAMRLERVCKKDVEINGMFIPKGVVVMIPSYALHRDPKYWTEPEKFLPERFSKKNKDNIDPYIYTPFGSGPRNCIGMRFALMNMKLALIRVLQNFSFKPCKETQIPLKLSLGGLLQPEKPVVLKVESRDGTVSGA
How it was run: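 Signal was normalized against complete inhibition by 57 uM ketoconazole. The reaction used 20nM CYP3A4 with 25uM Luciferin-PPXE, 10-min compound preincubation and a 60-min NADPH-supported step at RT.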

[9] = molecular target: ATP-dependent 6-phosphofructokinase (Trypanosoma brucei brucei) (UniProt O15648); assay: qHTS Assay to Find Inhibitors of T. brucei phosphofructokinase: hit validation (AID 492961)
Chain of ATP-dependent 6-phosphofructokinase (Trypanosoma brucei brucei) (O15648 whole entry, looked up): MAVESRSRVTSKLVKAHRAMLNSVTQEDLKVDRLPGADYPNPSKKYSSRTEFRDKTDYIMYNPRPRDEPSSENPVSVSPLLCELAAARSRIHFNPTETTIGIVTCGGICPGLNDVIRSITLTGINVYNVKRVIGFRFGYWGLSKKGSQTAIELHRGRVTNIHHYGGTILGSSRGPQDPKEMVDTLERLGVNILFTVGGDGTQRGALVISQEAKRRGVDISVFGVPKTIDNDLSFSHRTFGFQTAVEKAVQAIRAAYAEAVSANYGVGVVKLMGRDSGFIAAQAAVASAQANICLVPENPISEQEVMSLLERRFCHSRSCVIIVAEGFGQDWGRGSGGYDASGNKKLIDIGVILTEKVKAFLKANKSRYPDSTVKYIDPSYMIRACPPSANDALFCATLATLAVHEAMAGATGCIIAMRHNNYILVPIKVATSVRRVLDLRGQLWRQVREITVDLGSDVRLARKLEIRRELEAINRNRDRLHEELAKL
How it was run: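 Measures ADP output of PFK (1.25 nM) at 0.1 mM ATP, 0.5 mM F6P, pH 8.0 TEA buffer with 5 mM MgCl2. No-enzyme wells define full inhibition; uninhibited enzyme wells define zero.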

[10] = molecular target: Luciferin 4-monooxygenase (Photinus pyralis) (UniProt P08659); assay: Biochemical firefly luciferase enzyme assay for NPC (AID 624030);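 note: purified P. pyralis luciferase at 10 nM with luciferin and ATP substrate; 0% = DMSO and -100% = full luciferase inhibition by PTC124 control; nearly all actives have a fitted effect of over 70% in size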
Chain of Luciferin 4-monooxygenase (Photinus pyralis) (P08659 whole entry, looked up): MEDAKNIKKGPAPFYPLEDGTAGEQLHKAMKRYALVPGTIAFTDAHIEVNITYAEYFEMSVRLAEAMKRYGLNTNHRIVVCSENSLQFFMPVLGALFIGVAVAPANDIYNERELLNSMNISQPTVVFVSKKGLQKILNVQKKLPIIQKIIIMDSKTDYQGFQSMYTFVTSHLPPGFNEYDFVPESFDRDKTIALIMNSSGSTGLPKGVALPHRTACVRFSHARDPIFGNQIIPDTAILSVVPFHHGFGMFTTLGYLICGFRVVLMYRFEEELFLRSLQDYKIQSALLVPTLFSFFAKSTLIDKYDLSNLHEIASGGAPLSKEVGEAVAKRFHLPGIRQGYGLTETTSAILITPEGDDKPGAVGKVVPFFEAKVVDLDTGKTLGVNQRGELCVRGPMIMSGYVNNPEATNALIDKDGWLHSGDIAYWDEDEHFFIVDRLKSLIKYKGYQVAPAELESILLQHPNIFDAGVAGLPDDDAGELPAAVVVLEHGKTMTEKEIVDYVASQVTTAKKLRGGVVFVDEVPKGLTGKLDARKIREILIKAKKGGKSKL
How it was run: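 Direct inhibition of firefly luciferase enzyme (10 nM final, 50 mM Tris Acetate) assessed by luminescence within 5 minutes. Percent activity scaled between DMSO and PTC124 positive control, with concentration-effect curves classified by fit quality and response.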

[11] = S16 Schwann cell viability assay (CellTiter-Glo assay) (AID 624031);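 note: cellular ATP luminescence as a viability measure; plate controls were DMSO-treated cells for no effect and cell-free wells for full effect; nearly all actives have a fitted effect of over 70% in size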
How it was run: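 Luminescent ATP read-out (CellTiter-Glo) after 24 h compound exposure of native S16 rat Schwann cells at 37 °C. Signals were normalized between cell-free wells and DMSO-treated cells, set as 0% activity.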

[12] = S16 Schwann cell PMP22 intronic element firefly luciferase assay (AID 624032);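 note: plate controls were DMSO for no effect and PTC124 positive control mean for full effect; nearly all actives have a fitted effect of over 30% in size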
How it was run: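 Luciferase reporter of PMP22 intronic-element expression in stably transfected S16 rat Schwann cells, read by ONE-Glo luminescence after 24 h compound exposure at 37 C. Activity scaled between DMSO (0%) and positive-control PTC124; concentration-effect curves quality-classified.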

[13] = S16 Schwann cell PMP22 intronic element beta-lactamase assay (AID 624044; calls by dose curve;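 note: 0% = DMSO and -100% = potassium clavulanate positive control; nearly all actives have a fitted effect of over 15% in size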); conditions: S16 rat Schwann cells, PMP22 element beta-lactamase FRET, 24 h; ratio activity, negative = inhibition: at 38.3 µM (top of the series)
How it was run: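 Rat S16 Schwann cells with beta-Lac driven by a PMP22 intronic element, compound-treated 24 h at 37 °C. LiveBLAzer FRET B/G read: 460 nm normalized to potassium clavulanate vs DMSO; 535 nm FRET as viability; concentration-effect curves classified.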

[14] = qHTS profiling for inhibitors of Plasmodium falciparum proliferation (AID 504749);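 note: 0% = DMSO vehicle and full inhibition = artemisinin control; nearly all actives have a fitted effect of over 60% in size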; conditions: P. falciparum in erythrocytes, SYBR Green DNA, 72 h, at 12.8 µM (top of the series)
How it was run: (§1)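 Three-day growth assay of blood-stage parasites in erythrocytes (0.3% parasitemia, 2.5% hematocrit) at 37 C, 5% CO2, quantified by SYBR Green DNA staining after overnight detergent lysis.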

[15] = test system: 3D7; assay: as above; conditions: P. falciparum in erythrocytes, SYBR Green DNA, 72 h; series mostly up to 28.7 µM
How it was run: as §1

[16] = test system: AA1029; assay: as above; conditions: P. falciparum in erythrocytes, SYBR Green DNA, 72 h; series mostly up to 28.7 µM
How it was run: as §1

[17] = test system: AS120; assay: as above; conditions: P. falciparum in erythrocytes, SYBR Green DNA, 72 h; series mostly up to 28.7 µM
How it was run: as §1

[18] = test system: ATS189; assay: as above; conditions: P. falciparum in erythrocytes, SYBR Green DNA, 72 h; series mostly up to 28.7 µM
How it was run: as §1

[19] = test system: ATS95; assay: as above; conditions: P. falciparum in erythrocytes, SYBR Green DNA, 72 h; series mostly up to 28.7 µM
How it was run: as §1

[20] = test system: C2A; assay: as above; conditions: P. falciparum in erythrocytes, SYBR Green DNA, 72 h; series mostly up to 28.7 µM
How it was run: as §1

[21] = test system: CP185; assay: as above; conditions: P. falciparum in erythrocytes, SYBR Green DNA, 72 h; series mostly up to 28.7 µM
How it was run: as §1

[22] = test system: CP191; assay: as above; conditions: P. falciparum in erythrocytes, SYBR Green DNA, 72 h; series mostly up to 28.7 µM
How it was run: as §1

[23] = test system: CP192; assay: as above; conditions: P. falciparum in erythrocytes, SYBR Green DNA, 72 h; series mostly up to 28.7 µM
How it was run: as §1

[24] = test system: CP194; assay: as above; conditions: P. falciparum in erythrocytes, SYBR Green DNA, 72 h; series mostly up to 28.7 µM
How it was run: as §1

[25] = test system: CP201; assay: as above; conditions: P. falciparum in erythrocytes, SYBR Green DNA, 72 h; series mostly up to 28.7 µM
How it was run: as §1

[26] = test system: CP203; assay: as above; conditions: P. falciparum in erythrocytes, SYBR Green DNA, 72 h; series mostly up to 28.7 µM
How it was run: as §1

[27] = test system: CP211; assay: as above; conditions: P. falciparum in erythrocytes, SYBR Green DNA, 72 h; series mostly up to 28.7 µM
How it was run: as §1

[28] = test system: CP215; assay: as above; conditions: P. falciparum in erythrocytes, SYBR Green DNA, 72 h; series mostly up to 28.7 µM
How it was run: as §1

[29] = test system: CP217; assay: as above; conditions: P. falciparum in erythrocytes, SYBR Green DNA, 72 h; series mostly up to 28.7 µM
How it was run: as §1

[30] = test system: CP237; assay: as above; conditions: P. falciparum in erythrocytes, SYBR Green DNA, 72 h; series mostly up to 28.7 µM
How it was run: as §1

[31] = test system: CP238; assay: as above; conditions: P. falciparum in erythrocytes, SYBR Green DNA, 72 h; series mostly up to 28.7 µM
How it was run: as §1

[32] = test system: CP247; assay: as above; conditions: P. falciparum in erythrocytes, SYBR Green DNA, 72 h; series mostly up to 28.7 µM
How it was run: as §1

[33] = test system: CP250; assay: as above; conditions: P. falciparum in erythrocytes, SYBR Green DNA, 72 h; series mostly up to 28.7 µM
How it was run: as §1

[34] = test system: CP252; assay: as above; conditions: P. falciparum in erythrocytes, SYBR Green DNA, 72 h; series mostly up to 28.7 µM
How it was run: as §1

CCOC(=O)c1cncn1[C@@H](C)c1ccccc1
inactive: activity change, negative = inhibition [1] 9.06% | activity change, negative = inhibition [2] -21.8% | outcome [3] | Potency [4] > 20.6 µM | Potency [5] > 20.6 µM | outcome [6] | outcome [7] | Potency [8] | outcome [9] | Potency [10] | Potency [11] | Potency [12] | Potency [13] | activity, negative = inhibition ([14]; parasite line A) -15.7% | activity, negative = inhibition ([14]; parasite line B) -15.4% | Potency [15] | Potency [16] | Potency [17] | Potency [18] | Potency [19] | Potency [20] | Potency [21] | Potency [22] | Potency [23] | Potency [24] | Potency [25] | Potency [26] | Potency [27] | Potency [28] | Potency [29] | Potency [30] | Potency [31] | Potency [32] | Potency [33] | Potency [34]
